Test results: PubChem BioAssay (Tox21)
Values joined by “and” are separate entries in the source; they are usually repeats but may differ in a detail not shown here. Equal values may be shown once. Records with an inconclusive call do not appear. Entries that show only a call come without a potency. Where a structure was tested more than once in an assay, its records may differ in their call. Active and inactive are the calls of the source. Calls follow the shape of the dose curve; as a rule, active = well fitted inhibition curve with a large enough effect in the repeat runs; inconclusive = weak or mixed curves; inactive = no such curve, though single readings can be large or run the other way.

biological target: Cytochrome P450 2D6 (Homo sapiens) (UniProt P10635); experiment: Cytochrome P450 Family 2 Subfamily D Member 6 (CYP2D6) small molecule antagonists: luciferase reporter qHTS assay (AID 1671196); conditions: P450-Glo CYP2D6 enzyme assay, luciferin luminescence, 1 h; series mostly up to 115 µM; activity change, negative = inhibition: at the top concentration; also: nearly all actives have a fitted effect of over 50% in size
Sequence (P10635 whole entry, looked up): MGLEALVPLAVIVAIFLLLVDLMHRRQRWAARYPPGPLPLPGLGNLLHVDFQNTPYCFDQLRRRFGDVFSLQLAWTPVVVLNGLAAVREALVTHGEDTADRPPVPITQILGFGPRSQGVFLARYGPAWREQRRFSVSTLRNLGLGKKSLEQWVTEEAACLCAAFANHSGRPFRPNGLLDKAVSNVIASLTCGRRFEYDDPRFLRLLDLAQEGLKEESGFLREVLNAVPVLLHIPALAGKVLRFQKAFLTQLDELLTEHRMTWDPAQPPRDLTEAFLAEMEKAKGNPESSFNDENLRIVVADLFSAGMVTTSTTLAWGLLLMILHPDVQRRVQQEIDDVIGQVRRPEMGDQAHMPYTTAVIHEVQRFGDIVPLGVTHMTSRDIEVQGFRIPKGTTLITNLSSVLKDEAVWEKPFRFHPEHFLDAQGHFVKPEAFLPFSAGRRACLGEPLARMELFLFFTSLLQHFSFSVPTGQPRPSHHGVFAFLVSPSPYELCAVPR
From the text: U.S. Tox21 Program National Center for Advancing Translational Sciences [NCATS] U.S. Environmental Protection Agency [EPA] National Institutes of Environmental Health Sciences [NIEHS] National Toxicology Program [NTP] U.S. Food and Drug Administration [FDA] Tox21 Assay Overview: Cytochrome P450 (CYP) enzymes are membrane-bound hemeproteins that play a key role in metabolism of drugs and xenobiotics. Evaluation of the effect of chemicals on CYP isozymes is useful to minimize the adverse drug reactions and toxicities in drug development process. Tox21 chemicals were tested for their effect on CYP enzyme activities by using P450-Glo (TM) screening systems (Promega Corporation, Madison, WI). These systems provide a luminescent method containing proluciferin substrates and are converted to luciferin products by CYP isozymes. The luciferin products formed are detected with a luciferin detection reagent, and the amount of light produced is proportional to CYP activity. P450-Glo (TM) CYP2D6 screening system (Catalog. No. V9890) was used to detect the compounds that interfere in CYP2D6 activity.
Tox21 Assay Protocol Summary: Two ul of enzyme-substrate mix was dispensed into medium binding white/solid 1536-well plates (Greiner Bio-One North America Inc., Monroe, NC) using a BioRaptr Flying Reagent Dispenser (FRD, Beckman Coulter, Brea, CA). […] The assay plates were incubated at room temperature for 10 min. Then 2 ul of NADPH regeneration solution was added to each well of the assay plates using an FRD and incubated at room temperature for 1 h. The reaction was stopped by adding 4 ul of detection reagent using an FRD and after 20 min incubation at room temperature the luminescence signal was measured using a ViewLux plate reader (Perkin Elmer, Shelton, CT). Data were expressed as relative luminescence units.
Potency is read from the fitted curve at half-maximal effect.

Compound | Potency | activity change, negative = inhibition
Clc1ccc(Cl)cc1 | inactive | 
CCCN(CCC)N=O | inactive | 
Nc1c(Cl)c(Cl)nc(C(=O)O)c1Cl | inactive | 
CCNc1nc(NC(C)(C)C)nc(SC)n1 | inactive | 
Clc1ccccc1Cl | inactive | 
C#CCN(C)[C@H](C)Cc1ccccc1 | 12.6 µM (active) and 17.4 µM (active) | 
CCCC1COC(Cn2cncn2)(c2ccc(Cl)cc2Cl)O1 (stereo not given) | 32.3 µM (active) and 35.6 µM (active) | 
CCc1cccc(C)c1N(C(=O)CCl)C(C)COC (stereo not given) | inactive | 
CON(C)C(=O)Nc1ccc(Cl)c(Cl)c1 |  | -18.3% (inactive)
c1cc2c3c(cccc3c1)CC2 | inactive | 
CN(C)CCO | inactive | 
CCOP(=S)(OCC)Oc1cnc2ccccc2n1 | 35.6 µM (active) | 
CCOC(=O)c1ccccc1C(=O)OCC | inactive | 
OCCN(CCO)CCO | inactive | 
Clc1cccc(Cl)c1Cl | inactive | 
CC(C)NC(=O)N1CC(=O)N(c2cc(Cl)cc(Cl)c2)C1=O | inactive | 
O=C(O)c1ccccn1 | inactive | 
OC(O)C(Cl)(Cl)Cl | inactive | 
CC(C)(C)C(O)(CCc1ccc(Cl)cc1)Cn1cncn1 (stereo not given) | 28.6 µM (active) and 35.6 µM (active) | 
CC(Br)C(=O)O (stereo not given) |  | -26.6% (inactive)

Compound | Potency | activity change, negative = inhibition
CCN(CC)CCO | inactive | 
CC(C)C1(C)N=C(c2nc3ccccc3cc2C(=O)O)NC1=O (stereo not given) |  | -5.55% (inactive)
CC(C)(Cl)Cl | inactive | 
COC(=O)NS(=O)(=O)c1ccc(N)cc1 | inactive | 
COC(=O)c1ccccc1N | inactive | 
ClCCBr | 35.5 µM (active) and inactive | 
COP(N)(=O)SC (stereo not given) | inactive | 
c1ccc2c(c1)oc1ccccc12 | inactive | 
CN(C)N=O | inactive | 
CCCCCCCCCCCC#N |  | -1.66% (inactive)
O=C1CCCN1 | inactive | 
C1CC2OC2CC1C1CO1 (stereo not given) | inactive | 
Cc1cc(Cl)ccc1O | 19.4 µM (active) and 12.6 µM (active) | 
Nc1ccc(Cc2ccc(N)cc2)cc1 |  | -23.1% (inactive)
CC(C)(C)OOC(=O)c1ccccc1 |  | -7.12% (inactive)
C[C@]12CC[C@H]3[C@@H](CC[C@@]45O[C@@H]4C(O)=C(C#N)C[C@]35C)[C@@H]1CC[C@@H]2O | inactive | 
CCC[CH2][Sn]([Cl])([Cl])[Cl] |  | -11.8% (inactive)
ClCc1cccnc1 |  | -20.1% (inactive)
CC(C)N1C(=O)c2ccccc2NS1(=O)=O |  | -9.39% (inactive)
CC(C)OC(=O)Nc1ccccc1 | inactive | 
